Experimental findings from PubChem BioAssay (EPA / NIEHS) are described below.

Where “and” joins values, the source holds several entries; their conditions need not be identical. Equal entries are not always repeated. Where a structure was tested more than once in an assay, its records may differ in their call. Calls of active or inactive are those of the source. The calls were made as follows: active = hit-call score of the fitted dose curve at least 0.9, where 1 is the maximum; inactive = score below 0.9.

This assay is described as follows: BSK_LPS_SRB: Viability Assessment in the BioMAP Diversity Plus: LPS Assay (AID 2283079).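 Also: measured one day after compound addition; fitted in both directions against DMSO so loss or gain of signal counts.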 Particulars: primary human HUVEC with PBMC. The protocol:
BSK_LPS is a cell-based, multiplexed-readout assay that uses umbilical vein endothelium and peripheral blood mononuclear cells, a human vascular primary cell co-culture, with measurements taken at 24 hours after chemical dosing in a 96-well plate.BSK_LPS_SRB is an assay component measured in the BSK_LPS assay. It measures 0.1% sulforhodamine related to cell death using Sulforhodamine staining technology.Data from the assay component BSK_LPS_SRB was analyzed into 1 assay endpoint. This assay endpoint, BSK_LPS_SRB, was analyzed with bidirectional fitting relative to DMSO as the negative control and baseline of activity. Using a type of viability reporter, gain or loss-of-signal activity can be used to understand changes in the signaling. Furthermore, this assay endpoint can be referred to as a primary readout, because this assay has produced multiple assay endpoints where this one serves a signaling function. To generalize the intended target to other relatable targets, this assay endpoint is annotated to the cell morphology intended target family, where the subfamily is cell conformation.
The levels of cell surface (or secreted, indicated by the prefix "s") biomarker endpoints were measured by ELISA. Overt cytotoxicity to cells in confluent adherent cultures (all systems other than the BT system) was assessed by measuring total protein levels using sulforhodamine B (SRB) staining in parallel cultures at the time of biomarker measurements, indicated as SRB endpoints. For proliferation assays for adherent cell types, individual cell types are cultured at sub-confluence and relative cell numbers quantified by SRB staining at time points optimized for each system (48 h: 3C and CASM3C systems; 72 h: BT and HDF3CGF systems; 96 h: SAg system). SRB was performed by staining cells with 0.1% SRB after fixation with 10% TCA and reading wells at 560 nm.Viability and proliferation of PBMC (T cells) was quantified by Alamar Blue reduction for the SAg and BT systems. For PBMC viability (referred to as PBMC Cytotoxicity within the assay endpoint names), cells were plated (75,000/well in a 96-well plate) and then chemical samples added for 1 h before addition of activators, SEB and TSST-1 (20 ng/mL final concentration each). Cells were incubated for 90 h. Then, Alamar Blue (20 uL/well) (Invitrogen, Cat DAL1100) was added for 6 h, and the plates were read with a fluorescence microplate reader at 546/580 nm (excitation/emission). For PBMC proliferation, cells were plated and activated as above but incubated for only 16 h prior to addition of Alamar Blue. Plates were read after 6 h.
For the molecule `CCCCCCC(=O)O`, the result was inactive.

For `COc1ccc([N+](=O)[O-])cc1N`, the result was inactive.

`Cc1cc(C)c(O)c(C)c1`: the result was inactive.

On to `CC1=C(/C=C/C(C)=C/C=C/C(C)=C/C(=O)O)C(C)(C)CCC1`, for which the result was inactive.

As for `CC(C)(C)c1cc(C(C)(C)C)c(O)c(C(C)(C)C)c1`, the outcome was inactive.

Turning to `CC(C)CCCCCCOC(=O)CCCCC(=O)OCCCCCCC(C)C`, the result was inactive.

Consider `C=C(C)C(=O)OCCC(F)(F)C(F)(F)C(F)(F)C(F)(F)C(F)(F)C(F)(F)F`, for which the result was inactive.

Broadly, the AC50 is the concentration giving half of the maximal activity seen. As to `OCCC(F)(F)C(F)(F)C(F)(F)C(F)(F)C(F)(F)C(F)(F)C(F)(F)C(F)(F)F`, the AC50 is 15.8 µM (active) and 17.4 µM (active); the outcome was inactive.

With `Cc1oc(-c2ccccc2)nc1CCOc1ccc(C[C@H](Nc2ccccc2C(=O)c2ccccc2)C(=O)O)cc1`, the AC50 was 20.6 µM (active).

As for `Oc1cccc(O)c1`, the result was inactive.

`Oc1cc2ccccc2c2ccccc12`: the AC50 was 12.1 µM (active).

As for `c1ccc2c(c1)Cc1ccccc1-2`, the result was inactive.

Regarding `CC[C@H](C)[C@@H](C(=O)O)n1sc2ccccc2c1=O`, the result was inactive.

For `O=c1c(-c2ccc(O)cc2)coc2cc(O)ccc12`, the outcome was inactive.

For `CCc1nn(C2CCCCC2)c2cc(C3(C#N)CCC(C(=O)O)CC3)ccc12` (stereo not given), the AC50 is 4.2 µM (active).

Consider `CCCCCCCCC(=O)O`, for which the result was inactive.

Turning to `OCCC(F)(F)C(F)(F)C(F)(F)C(F)(F)C(F)(F)C(F)(F)F`, the AC50 is 45.8 µM (active) and the outcome was inactive.

As to `O=[N+]([O-])c1ccc(O)cc1`, the result was inactive.

In the case of `CCCCC(CC)COC(=O)CCCCC(=O)OCC(CC)CCCC` (stereo not given), the outcome was inactive.

As for `CCN(CC)CCNc1ccc(CNC=O)c2sc3ccc(OC)cc3c(=O)c12`, the AC50 is 25.3 µM (active).

Regarding `O=C(OCCOCCOC(=O)c1ccccc1)c1ccccc1`, the result was inactive.

On to `CC(C)(C)c1cccc(C(C)(C)C)c1O`, for which the outcome was inactive.

Consider `COCC(C)O` (stereo not given), for which the result was inactive.

As to `CCCOc1sc(C(=O)N2CCC(c3cc(CN)ccc3F)CC2)c(C)c1Br`, the AC50 was 5.93 µM (active).

Turning to `ClC1=C(Cl)C(Cl)(Cl)C(Cl)=C1Cl`, the AC50 was 11.4 µM (active).

With `CCCCCCCCCCCCc1ccccc1S(=O)(=O)O`, the outcome was inactive.

For the molecule `O=C(O)c1ccccc1C(c1ccc(O)cc1)c1ccc(O)cc1`, the outcome was inactive.

As to `C#C[C@]1(O)CC[C@H]2[C@@H]3CCC4=CC(=O)CC[C@@H]4[C@H]3CC[C@@]21C`, the AC50 is 5.96 µM (active).

Turning to `CCCCCCCC(=O)O`, the outcome was inactive.

Consider `CC[C@H](c1ccc(O)cc1)[C@@H](CC)c1ccc(O)cc1`, for which the concentration at half-maximal activity (AC50) is 31.5 µM (active).

In the case of `CC(=O)CC(C)(C)O`, the outcome was inactive.

On to `N#C[C@@H]1CC(F)(F)CN1C(=O)CNC1CC2CCC(C1)N2c1ncccn1` (stereo not given in full), for which the outcome was inactive.

As for `CCCCCCCCOC(=O)CCCCCCCCC(=O)OCCCCCCCC`, the result was inactive.

As for `CCC(C)(C)C1CCC(O)CC1` (stereo not given), the outcome was inactive.

On to `OC1CCC(C2CCCCC2)CC1` (stereo not given), for which the result was inactive.

In the case of `CCCCCCCCCCCCCC[N+](C)(C)C`, the AC50 was 5.37 µM (active).

Regarding `CN1CCN(c2ccccc2/C=C2\SCCN(c3ccc(Cl)c(Cl)c3)C2=O)CC1`, the AC50 was 16.3 µM (active).

In the case of `CCC(=C(c1ccc(O)cc1)c1ccc(OCCN(C)C)cc1)c1ccccc1`, the AC50 is 9.13 µM (active).
